Here are results for 40 compounds from PubChem BioAssay (NCATS).

SMILES strings stand for the structures. Records with an inconclusive call do not appear. Activity calls are given as the source filed them. Calls come from the whole dose curve; as a rule, active = well fitted inhibition curve with a large enough effect; inconclusive = small, poorly fitted or top-dose-only effect; inactive = flat fitted curve, though single readings scatter.
% is set by controls: 0 for no effect and ±100 for the full control effect; potency is the fitted concentration of half-maximal effect.

The test relates to MCC-26. The test can be described thus: qHTS assay to identify novel small-molecules to repurpose for Merkel cell carcinoma treatment (AID 1296009). Note: nearly all actives have a fitted effect of over 60% in size. The following applies: MCC and control cell lines, CellTiter-Glo viability, 72 h; series mostly up to 46 µM; activity change, negative = cytotoxicity: at the top concentration. An excerpt: MCC is a rare and aggressive neuroendocrine skin cancer with limited treatment options. Approximately 80% of MCCs have the Merkel cell polyomavirus (MCPyV) DNA integrated into the host genome (virus-positive: VP-MCC) and viral oncogenes drive oncogenesis. The remaining MCCs are virus-negative (VN-MCC) and are caused by UV mutagenesis. To identify novel treatments for VP-MCC and/or VN-MCC we screened three VP-MCC cell lines (WAGA, MKL-1, MKL-2), three VN-MCC cell lines (MCC-13, MCC-26, UISO), and four immortalized, non-transformed control cell lines (HaCaT, HEK293T, CRL7250, NIH-3T3) against ~2,400 compounds in the NCGC Pharmaceutical Collection (NPC) and ~1,900 compounds in the Mechanism Interrogation PlatE (MiPE). Using cell viability as a readout (CellTiter-Glo assay) we found both overlapping and distinct drugs that can be repurposed for the treatment of VP-MCC and VN-MCC.
A high-throughput screen was conducted in 1536-well white flat bottom plates (Corning) on a Kalypsys robotic system. Cell lines WAGA, MKL-1, MKL-2, MCC-13, MCC-26, UISO, HaCaT, HEK293T, CRL7250, and NIH-3T3 were screened against 2 small molecule annotated drug libraries NPC and MIPE in dose response (8 and 11 pt. respectively) measuring cell viability after 72 hours of incubation. […] A 1,536 pintool (Kalypsys) was used to transfer 23 nL of compound in DMSO to the 1,536-well assay plates. After 72 hr incubation at 37 degree celsius, 2.5 uL of CellTiter-Glo (Promega) was dispensed into each well using a BiorapTR. Plates were incubated at room temperature for 10 min, transferred to a ViewLux (PerkinElmer) and the luminescence was recorded using an exposure time of 2 seconds. Relative luminescence units (RLUs) were normalized to in-plate controls (no cells as a positive (cytotoxicity) control, DMSO as negative control) and the normalized data was processed using NCATS in-house software.
Regarding `CCCCC1C(=O)N(c2ccccc2)N(c2ccc(O)cc2)C1=O` (stereo not given), the “activity change, negative = cytotoxicity” value was -17.4% (inactive).

Turning to `CC(=O)c1ccc(OCC(=O)N2CCCCC2)cc1`, the “activity change, negative = cytotoxicity” value is 12.2% (inactive).

As to `Cc1cc(O)c2ccccc2c1O`, the “activity change, negative = cytotoxicity” value was 0.927% (inactive).

With `CN(C)c1ccc(N=NS(=O)(=O)O)cc1`, the “activity change, negative = cytotoxicity” value was 15% [at 92.7 µM] (inactive).

Take `CC(C(=O)O)c1ccc2c(c1)[nH]c1ccc(Cl)cc12` (stereo not given): the “activity change, negative = cytotoxicity” value is -7.93% (inactive).

Regarding `COc1cc2c3cc1Oc1cc(ccc1O)C[C@@H]1c4c(cc(OC)c(O)c4Oc4ccc(cc4)C[C@@H]3N(C)CC2)CC[N+]1(C)C`, the “activity change, negative = cytotoxicity” value was -0.724% (inactive).

In the case of `CN(C)CCn1nnnc1SCC1=C(C(=O)O)N2C(=O)[C@@H](NC(=O)Cc3csc(N)n3)[C@H]2SC1`, the “activity change, negative = cytotoxicity” value is -0.307% (inactive).

For the compound `COc1cccc2c1C(=O)c1c(O)c3c(c(O)c1C2=O)C[C@@](O)(C(=O)CO)C[C@@H]3O[C@H]1C[C@H](N)[C@H](O[C@@H]2CCCCO2)[C@H](C)O1`, the Potency was 7.5 µM (active).

Turning to `CNC(=O)c1c(I)c(NC(=O)CCCCC(=O)Nc2c(I)c(C(=O)O)c(I)c(C(=O)NC)c2I)c(I)c(C(=O)O)c1I`, the “activity change, negative = cytotoxicity” value was -15.2% (inactive).

As for `C/C(=N\O)c1ccc(OCC(=O)N2CCCCC2)cc1`, the “activity change, negative = cytotoxicity” value is -14.1% (inactive).

With `O=C(O)Cc1ccc2c(c1)C(=O)c1ccccc1CO2`, the “activity change, negative = cytotoxicity” value was 4.23% (inactive).

Turning to `Nc1ccc([N+](=O)[O-])cc1O`, the “activity change, negative = cytotoxicity” value was -4.21% [at 92.7 µM] (inactive).

In the case of `O=C(CCN1CCN(CCO)CC1)N1c2ccccc2Sc2ccc(C(F)(F)F)cc21`, the “activity change, negative = cytotoxicity” value was -0.133% (inactive).

Turning to `CCCCCCCCCCCCOCCO`, the “activity change, negative = cytotoxicity” value was 9.62% (inactive).

As to `NCCO`, the “activity change, negative = cytotoxicity” value is 5.36% [at 92.7 µM] (inactive).

Turning to `CN1CC(=O)N/C1=N/C(=O)Nc1cccc(Cl)c1`, the “activity change, negative = cytotoxicity” value was 6.83% (inactive).

With `Cc1ccc(C(=O)c2ccc(CC(=O)O)n2C)cc1`, the “activity change, negative = cytotoxicity” value was 4.02% (inactive).

Regarding `Cc1c(N)c(=O)n(-c2ccccc2)n1C`, the “activity change, negative = cytotoxicity” value is -15.4% (inactive).

For the compound `O=C(/C=C/c1ccccc1)NCCO`, the “activity change, negative = cytotoxicity” value was -0.844% (inactive).

With `C[N+]1(C)[C@@H]2CC(OC(=O)[C@H](CO)c3ccccc3)C[C@H]1[C@@H]1O[C@@H]12` (stereo not given in full), the “activity change, negative = cytotoxicity” value is 10.5% (inactive).

Turning to `Nc1ccc(O)c(C(=O)O)c1`, the “activity change, negative = cytotoxicity” value was 12.9% (inactive).

In the case of `CCC1C(=O)OCC1Cc1cncn1C` (stereo not given), the “activity change, negative = cytotoxicity” value was 1.34% (inactive).

As to `Cc1nc2ccccc2n1Cc1ccc(Cl)cc1`, the “activity change, negative = cytotoxicity” value was -13.4% (inactive).

Take `CC(=O)SCC(CC(=O)c1ccc(C)cc1)C(=O)O` (stereo not given): the “activity change, negative = cytotoxicity” value is 3.95% (inactive).

Consider `c1ccc2sc(SSc3nc4ccccc4s3)nc2c1`, for which the “activity change, negative = cytotoxicity” value was 5.49% [at 16.1 µM] (inactive).

On to `Cc1ccc(O)c(-n2nc3ccccc3n2)c1`, for which the “activity change, negative = cytotoxicity” value is -3.36% (inactive).

Turning to `CCCCCCOc1ccccc1C(N)=O`, the “activity change, negative = cytotoxicity” value was -13.4% (inactive).

On to `Cc1[nH]cnc1CN1CCc2c(c3ccccc3n2C)C1=O`, for which the “activity change, negative = cytotoxicity” value was 8.82% (inactive).

For the compound `Cc1ccc2c(n1)Oc1ccc(C(C)C(=O)OCC(=O)N(C)C)cc1C2` (stereo not given), the Potency result was “inactive”.

With `CC(N)C(=O)OC(C)(C)Cc1ccc(Cl)cc1` (stereo not given), the “activity change, negative = cytotoxicity” value was -10.8% (inactive).

For the compound `CN1CCN(c2cc3c(nn2)Oc2ccccc2N3C)CC1`, the “activity change, negative = cytotoxicity” value was 3.77% [at 16.1 µM] (inactive).

Take `CN(C)[C@@H]1C(=O)C(C(=O)NCN2CCCC2)=C(O)[C@@]2(O)C(=O)C3=C(O)c4c(O)cccc4[C@@](C)(O)C3C[C@@H]12` (stereo not given in full): the “activity change, negative = cytotoxicity” value is 5.13% (inactive).

On to `COc1ccnc2c1CCCCC2S(=O)c1nc2ccccc2[nH]1` (stereo not given), for which the “activity change, negative = cytotoxicity” value is 14.7% (inactive).

Take `CCCCCCCCCCCCCCCC(=O)OC(C)C`: the “activity change, negative = cytotoxicity” value was 16.9% (inactive).

Consider `CC1(C)S[C@@H]2[C@H](NC(=O)[C@H](N)c3ccccc3)C(=O)N2[C@H]1C(=O)O`, for which the “activity change, negative = cytotoxicity” value is 8.37% (inactive).

In the case of `Cc1c(C(=O)O)c(O)cc2c1C(=O)c1c(O)c([C@@H]3O[C@H](CO)[C@@H](O)[C@H](O)[C@H]3O)c(O)c(O)c1C2=O`, the “activity change, negative = cytotoxicity” value was -19.3% (inactive).

`CC(C(=O)O)c1ccc(C(=O)c2ccccc2)s1` (stereo not given): the “activity change, negative = cytotoxicity” value is 1.14% (inactive).

Turning to `O=C(O)Cc1cccc(-c2cc(CCCCCCc3ccc(O[C@H]4O[C@H](CO)[C@@H](O)[C@H](O)[C@@H]4O)c(-c4cccc(CC(=O)O)c4)c3)ccc2O[C@H]2O[C@H](CO)[C@@H](O)[C@H](O)[C@@H]2O)c1`, the activity change, negative = cytotoxicity is 4.83% [at 0.597 µM] (inactive).

`O=c1cc(-c2ccccc2)oc2ccccc12`: the “activity change, negative = cytotoxicity” value was -10.6% [at 92.7 µM] (inactive).

With `COc1ccc(-c2cc(=S)ss2)cc1`, the “activity change, negative = cytotoxicity” value is 1.63% (inactive).
